Screening results as filed in PubChem BioAssay.
Rango release inh – qHTS Assay for Inhibitors of RanGTP induced Rango (Ran-regulated importin-beta cargo) - Importin beta complex dissociation; 340,000 tested, 0.071% active; Snurportin-1 (Homo sapiens) + GTP-binding nuclear protein Ran (Homo sapiens) + Importin …; Biochemical FRET Rango-importin beta, RanGTP-induced dissociation; Potency, µM (highest dose often 46.1 µM); AID 540253, 2011; also: nearly all actives have a fitted effect of over 45% in size
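FRET read at 45 min, room temperature: inhibitors block the CFP/YFP signal rise when RanGTP (0.6 uM Ran, 2 mM GTP, 0.2 uM RCC1) frees Rango (0.1 uM) from importin beta (0.25 uM). Pre-read after 5 min compound exposure flags interference.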
TSG101-PTAP inh – qHTS Assay for Iinhibitors of HIV-1 Budding by Blocking the Interaction of PTAP/TSG101 | Fluorescence polarization, FITC-PTAP peptide / Tsg101 binding | Potency, µM (top dose mostly 115 µM), hits mostly inhibitors | Tumor susceptibility gene 101 protein (Homo sapiens), Q99816 | 340,000 tested, under 10 active; active = well fitted inhibition curve with a large enough effect in the main read-out, with a control signal flat, not every such curve was filed as active; inconclusive = small, poorly fitted or top-dose-only effect, or effect the other way, or a change in a side signal; inactive = no such curve, though single readings can be large or run the other way
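Steps: Tsg101 binding domain dispensed (10 uM final), compounds pinned in DMSO, FITC-labeled PTAP-motif peptide added (50 nM final); after 20 min binding at room temperature, polarization measured.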
D3 ag – qHTS of D3 Dopamine Receptor Agonist: qHTS; D(3) dopamine receptor (Homo sapiens), P35462; D3R DiscoveRx beta-arrestin cells, luminescence, 90 min; max activation, %; 410,000 tested, 0.58% active; AID 652048, 2013; in the data active = max activation above about 30%
Target sequence (P35462 whole entry, looked up): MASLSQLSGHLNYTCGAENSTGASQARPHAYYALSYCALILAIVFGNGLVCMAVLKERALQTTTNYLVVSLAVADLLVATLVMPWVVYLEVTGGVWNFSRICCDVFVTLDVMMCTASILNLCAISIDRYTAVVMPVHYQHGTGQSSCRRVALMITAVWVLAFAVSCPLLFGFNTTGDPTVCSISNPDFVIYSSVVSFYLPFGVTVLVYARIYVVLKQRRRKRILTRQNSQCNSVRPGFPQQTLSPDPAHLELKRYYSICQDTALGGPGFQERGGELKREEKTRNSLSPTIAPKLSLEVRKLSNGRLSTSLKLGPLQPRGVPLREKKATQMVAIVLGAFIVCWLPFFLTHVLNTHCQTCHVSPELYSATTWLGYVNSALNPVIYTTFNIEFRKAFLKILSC
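Agonist mode: compounds and dopamine controls were applied to plated cells for 90 min at 37 degrees C after an overnight attachment at 1500 cells/well. Luminescent read-out followed 30 - 60 minutes at room temperature with DiscoveRx detection reagent.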
Rango-impB inh – qHTS Assay for Inhibitors of Rango (Ran-regulated importin-beta cargo) - Importin beta complex formation. Importin subunit beta-1 (Homo sapiens), Q14974. Rango CFP/YFP FRET sensor + importin beta, 45 min. Potency, µM (highest dose often 92.2 µM). 340,000 tested, 0.031% active. AID 540263, 2011; also: nearly all actives have a fitted effect of over 15% in size
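Inhibition scored from the CFP 486 nm/YFP 530 nm FRET ratio 45 min after adding 0.125 microM importin beta to 50 nM Rango biosensor preincubated 5 min with compound (room temperature, PBS with DTT, Tween-20, BSA). No-importin wells as positive control.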
MmCpn inh – Inhibitors of TCP-1 ring complex (TRiC) of Methanococcus maripaludis (MmCpn): qHTS; purified Mm-Cpn ATPase, ADP Transcreener TR-FRET; 330,000 tested, 0.031% active; Potency, µM (doses to about 76.9 µM), most hits filed as inhibitors; Chaperonin Mm-Cpn (Methanococcus maripaludis); AID 504842, 2011; active = well fitted inhibition curve with a large enough effect; inconclusive = small, poorly fitted or top-dose-only effect; also: nearly all actives have a fitted effect of over 80% in size
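Measured: ADP formation by purified Mm-CPN. Conditions: 25 nM protein, 10 uM ATP, Tris pH 7.4 with Mg2+, K+ and DTT, 37°C for 30 min. Detection: Transcreener HTRF after 30 min at room temperature.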
DRD3 antagonist – qHTS of D3 Dopamine Receptor Antagonist: qHTS; 360,000 tested, 2.5% active; AID 652054, 2013; max response, negative = inhibition, %; D(3) dopamine receptor (Homo sapiens), P35462; D3R cells, DiscoveRx beta-arrestin luminescence, antagonist mode; stronger effect = lower value; in the data active = max response below about -50%; inconclusive = no clear call, values can overlap the other calls
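Cells expressing the human receptor were seeded at 1500 cells/well, incubated overnight at 37 degrees C in 5% CO2, then exposed to library compounds with dopamine controls for 90 minutes at 37 degrees C before luminescent detection.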
Large screens that a line does not name were inactive; ! = repeats disagree. Sampled rows, rich in hits. Any-hit rate of the full collection: about 2.9%. Unless noted, calls follow the shape of the full dose curve.

O=C(CCC(=O)N/N=C/c1cc(Cl)cc(Cl)c1O)NCc1ccccc1	Rango release inh inconclusive, Rango-impB inh inconclusive, DRD3 antagonist -54
O=C(NN1C(=O)c2cc(Br)ccc2NC1c1cc(Br)cc(Br)c1O)c1ccncc1 (stereo unspecified)	Rango release inh inconclusive, Rango-impB inh inconclusive, DRD3 antagonist -66
O=C(CCC(=O)c1cccs1)NNC(=O)c1ccccc1Cl	none
CCC(NC(=O)c1cccc(Cn2cc([N+](=O)[O-])cn2)c1)c1ccc(C(C)C)cc1 (stereo unspecified)	DRD3 antagonist -53
Cc1cc(C)cc(NC(=O)CN2CCN(c3ccccc3)CC2)c1	none
O=C(NCc1ccco1)c1c2c(nc3ccccc13)CCC2	Rango release inh inconclusive, Rango-impB inh inconclusive, DRD3 antagonist -59
CCOc1ccc(NC(=O)CN2C(=O)C(c3ccc(Cl)cc3)=NC2(C)C)cc1	none (no result: Rango release inh, TSG101-PTAP inh, Rango-impB inh, MmCpn inh, DRD3 antagonist)
CC(C)(C)NC(=O)COC(=O)c1c2c(nc3ccccc13)CCC2	none
COc1ccc(C(NC(=O)C2CCN(CCc3ccccc3)CC2)c2ccccn2)cc1 (stereo unspecified)	DRD3 antagonist -75 (no result: Rango release inh, TSG101-PTAP inh, Rango-impB inh, MmCpn inh)
Cc1[nH]oc(=O)c1N=Nc1ccc2[nH]c(=O)[nH]c2c1	DRD3 antagonist -66 (no result: MmCpn inh)
COc1ccc(NC(=S)N(CCCN2CCC(C)CC2)Cc2cccs2)cc1	DRD3 antagonist -58
COc1cccc(C(=O)Nc2nc(-c3ccccc3)c(-c3ccccc3)o2)c1	none
CCc1nc2c(OCC(=O)N3CCOCC3)cccn2c1N(C)C(=O)COc1ccccc1	DRD3 antagonist -53 (no result: Rango release inh, TSG101-PTAP inh, Rango-impB inh, MmCpn inh)
CC(=O)NC(c1ccccc1)c1cc(Cl)c2cccnc2c1O (stereo unspecified)	DRD3 antagonist inconclusive
COC(=O)c1cccc(N(CC(=O)NC2CCCC2)C(=O)CCC(=O)Nc2cc(C)on2)c1	none
CCOC(=O)c1oc2c(c1C)-c1nn(Cc3cccc(Cl)c3)cc1CC2	none (no result: Rango release inh, TSG101-PTAP inh, Rango-impB inh, MmCpn inh, DRD3 antagonist)
COc1ccc(-c2[nH]ncc2C(=O)NCc2cccc(Cl)c2)cc1	none (no result: Rango release inh, TSG101-PTAP inh, Rango-impB inh, MmCpn inh, DRD3 antagonist)
Cc1ccc(S(=O)(=O)Nc2cccc3ncccc23)s1	DRD3 antagonist -77
CCOC(=O)c1cc2c(C)n(-c3ccc(OCC)cc3)c(C)c2cc(C(=O)OCC)c1=O	Rango release inh inconclusive, Rango-impB inh inconclusive
CC1CCN(S(=O)(=O)c2cc(C(=O)N3CCN(c4ccccc4F)CC3)n(C)c2)CC1	none (no result: Rango release inh, TSG101-PTAP inh, Rango-impB inh, MmCpn inh, DRD3 antagonist)
O=C(NC(c1ccc(Cl)cc1)c1cc(Cl)c2cccnc2c1O)c1cccnc1 (stereo unspecified)	DRD3 antagonist -100
COc1ccc(NC(=O)C2Cc3c(-c4cccc(C(N)=O)c4)ccnc3O2)cc1OC (stereo unspecified)	D3 ag 39.2 (no result: Rango release inh, TSG101-PTAP inh, Rango-impB inh, MmCpn inh)
COc1ccc(CCN(C)CCCN2CC(c3ccccc3)CC2=O)cc1OC (stereo unspecified)	DRD3 antagonist inconclusive
C#CCN(Cc1ccco1)C(=O)c1ccc(OC2CCN(Cc3ccccn3)CC2)cc1	Rango-impB inh inconclusive, DRD3 antagonist inconclusive (no result: MmCpn inh)
N#CC(C#N)=C1C=CC=CN1/C(=C\c1ccccc1)C(=O)c1cccs1	Rango release inh inconclusive, Rango-impB inh inconclusive
Cc1cc(C(C)(C)C)ccc1OCCCCN1CCCC1	none
O=c1c2ccccc2nc2n1CC/C2=C/N1CCN(c2cccc(C(F)(F)F)c2)CC1	DRD3 antagonist -91
CC1CCN(CCCNc2cc(NCCO)c([N+](=O)[O-])c3nonc23)CC1	none
COc1ccc(S(=O)(=O)N2CCC(C(=O)Nc3ccccc3N3CCCCC3)CC2)cc1OC	none
O=C(Nc1ccc(Cl)cc1Cl)c1cccc(N2C(=O)C=CC2=O)c1	DRD3 antagonist -85
COc1ccc([C@@H]2COc3c(ccc4c3C=CC(C)(C)O4)C2)c(OC)c1	D3 ag 33 (no result: MmCpn inh)
COc1cccc(NC(=O)COC(=O)c2c(F)cccc2Cl)c1	DRD3 antagonist -62
Cc1ccccc1NC(=O)Cn1c(NCC(C)O)nc2ccccc21 (stereo unspecified)	Rango-impB inh inconclusive
COc1ccc(NC(=O)Cn2c(=O)n(-c3cc(C)cc(C)c3)c(=O)c3oc4ccccc4c32)cc1OC	none (no result: Rango release inh, TSG101-PTAP inh, Rango-impB inh, MmCpn inh, DRD3 antagonist)
O=C(Nc1cc(Cl)ccc1Cl)C1CC(=O)N(c2ccc(Br)cc2)C1 (stereo unspecified)	DRD3 antagonist -55
CCN(CC)c1ccc(NC(=O)Cn2nnc(-c3cccc(OC)c3OC)n2)c(C)c1	D3 ag 31
O=C1N/C(=C/c2ccc(N3CCOCC3)o2)C(=O)N1c1cccc(Cl)c1	TSG101-PTAP inh inconclusive, Rango-impB inh inconclusive, DRD3 antagonist -75
CSCCC(NC(=O)c1ccc(Cl)cc1Cl)C(=O)N(C)Cc1nc2ccccc2c(=O)[nH]1 (stereo unspecified)	DRD3 antagonist -51.3
O=C(NN1C(=O)c2cc(Br)ccc2NC1c1ccccc1Cl)c1ccncc1 (stereo unspecified)	none
CC(C)NC(=O)NC(=O)COC(=O)c1c2c(nc3ccccc13)CCC2	D3 ag 36
